Bioassay records (PubChem)
Hits are enriched below; roughly 11% of the tested compounds scored in any of these assays.
Pf growth 48h – Primary qHTS for delayed death inhibitors of the malarial parasite plastid, 48 hour incubation; Potency, µM (top dose mostly 28.7 µM), inactives show top-dose activity change, negative = inhibition, usual class: inhibitors; actives 5.9% (n = 310,000); P. falciparum luciferase growth in erythrocytes, 48 h; also: % is scaled to controls: 0 for no effect and ±100 for the full control effect
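Read-out is firefly luciferase luminescence from an integrated reporter in P. falciparum, so falling signal marks reduced parasite growth. Infected erythrocytes were at 2% hematocrit and 0.1% parasitemia (final) in Albumax-supplemented RPMI 1640.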
AMA1-RON2 inh – qHTS for Inhibitors of AMA1-RON; Towards Development of Antimalarial Drug Lead: Primary Screen. actives 0.2% (n = 360,000). AID 720542, 2013. AlphaScreen AMA1-biotinylated RON2 peptide binding. Plasmodium falciparum AMA1 (3D7) - RON2 peptide interaction. Potency, µM (top dose mostly 58.2 µM), for the others: at the top dose activity change, negative = inhibition, actives largely listed as inhibitors;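 also: 0% = vehicle wells and -100% = peptide control; nearly all actives have a fitted effect of over 45% in size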
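AMA1 (3D7) with his tag at 25 nM final met compounds first, then biotinylated RON2 peptide at 25 nM; detection used donor plus acceptor beads, 10 µg/mL apiece, read by AlphaScreen after 30 min at room temperature.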
Sm TGR block – qHTS Assay for the Inhibitors of Schistosoma Mansoni Peroxiredoxins. Schistosoma mansoni thioredoxin glutathione reductase (TGR), Q962Y6. purified TGR, DTNB reduction, TNB absorbance 405 nm. Potency, µM (highest dose often 114 µM), for the others: at the top dose activity change, negative = inhibition, hits mostly inhibitors. actives 3% (n = 360,000). AID 485364, 2010; also: % is scaled to controls: 0 for no effect and ±100 for the full control effect; nearly all actives have a fitted effect of over 60% in size
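Kinetic colorimetric format: TGR-catalysed, NADPH-driven DTNB reduction monitored via TNB absorbance. Enzyme dispensed at 20 nM; compound exposure 15 min at room temperature before reaction start.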
NS1 function inh – qHTS Assay for Inhibitors of Influenza NS1 Protein Function. actives 0.4% (n = 270,000). Potency, µM (series often up to 46.1 µM), for inactives: top-dose activity, positive = more growth. AID 2326, 2010; calls by dose curve; also: actives are rising curves; nearly all actives have a fitted effect of over 50% in size
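S. cerevisiae expressing influenza A NS1, grown in glucose, washed, then diluted 1:100 into pH 6.0 -URA galactose medium with 23 nl compound. Growth recovery read as OD600; NS1-free strain serves as control.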
Pf growth 96h – Primary qHTS for delayed death inhibitors of the malarial parasite plastid, 96 hour incubation | P. falciparum luciferase reporter growth, 96 h | Potency, µM (highest dose often 28.7 µM), for inactives: at the highest dose activity change, negative = inhibition, hits mostly inhibitors | actives 6.9% (n = 320,000) | AID 504834, 2011; also: % is scaled to controls: 0 for no effect and ±100 for the full control effect
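Plates of compound plus infected erythrocytes (2% hematocrit, 0.05% parasitemia final) incubate 96 hours, 37 C, 5% CO2. Detection reagent added; reduced luminescence from the parasites' luciferase reporter flags inhibition.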
An asterisk follows results filed as active; i = inactive; ? = inconclusive; / = no result shown; [ ] = another dose, or the depositor's remark. Unless noted, calls follow the shape of the dose curve; as a rule, active = well fitted curve in the direction sought with a large enough effect; inconclusive = small, poorly fitted or top-dose-only effect, or another doubt; inactive = no such curve, though single readings can be large; an effect the other way counts as inactive or inconclusive. Potency is read from the fitted curve at half-maximal effect.

SMILES	Pf growth 48h	AMA1-RON2 inh	Sm TGR block	NS1 function inh	Pf growth 96h
CC(=O)N(C)c1ccc(N=Nc2c(C)[nH]n(-c3ccccc3)c2=O)cc1	?	-1%	-2%	3%	12µM*
Cc1ccc(S(=O)(=O)Nc2cccnc2)cc1	0%	-2%	-19%	?	?
CN(C)S(=O)(=O)n1cc(/C=C(\NC(=O)c2ccccc2F)C(=O)NCCCn2ccnc2)c2ccccc21	10µM*	1%	-5%	4%	-7%
c1cncc(-c2nc(NCc3cccs3)c3ccccc3n2)c1	?	25%	?	/	13µM*
Cc1ccc(OCCNC(=O)/C=C/c2ccco2)cc1C	14%	8%	1.1µM*	17%	-55%
COC(=O)c1ccc(CNC(=O)c2ccc(OC)c(S(=O)(=O)NC3CC3)c2)cc1	/	-8%	/	/	/
Cc1noc(C)c1COc1ccc(C(=O)OCC(=O)Nc2cccc(S(=O)(=O)N3CCOCC3)c2)cc1	-29%	2%	-5%	?	5.2µM*
CCOc1ccccc1NC(=O)C1CCCC1	/	2%	/	/	/
CC(=O)SC1CC(=O)N(c2ccc(C(C)(C)C)cc2)C1=O (stereo unspecified)	24%	11%	?	6%	36%
COC(=O)c1ccccc1NC(=S)NC(=O)c1ccc2c(c1)OCO2	21%	23%	11µM*	-17%	?
O=C(c1csc(Nc2cccc3ccccc23)n1)N1CCCC1	?	4%	1%	-36%	?
Cc1cccc(C)c1OCC(O)Cn1c2ccccc2c2ccccc21 (stereo unspecified)	10µM*	-15%	18%	20%	31%
COc1ccc(-c2nc3ccc(C)cc3c(=O)o2)cc1OC	8%	9%	6%	4%	?
O=C(NCCc1c[nH]c2ccccc12)c1ccco1	28%	0%	-5%	-6%	51%
COc1ccc(-n2nnnc2SCC(=O)Nc2cc(OC)c([N+](=O)[O-])cc2C)cc1	?	4%	-13%	1%	2.9µM*
CN(C(=O)CSc1nnc(-c2ccc([N+](=O)[O-])cc2)o1)c1ccccc1	/	/	-4%	/	/
CCOC(=O)c1c(NC(=O)c2ccc(Br)o2)sc(C)c1CC	25%	20%	7%	-1%	163%
Cc1onc(-c2c(F)cccc2Cl)c1C(=O)N1CCc2ccccc2C1	5.9µM*	-2%	-10%	-7%	?
CN(C)C(=O)C(Sc1ccc(S(=O)(=O)N2CCCC2)cn1)c1ccccc1 (stereo unspecified)	15µM*	11%	0%	/	?
CC1CCC(C(C)C)C(OC(=O)C[n+]2cc(-c3ccc(Cl)cc3)n3c2CCCCC3)C1 (stereo unspecified)	2.9µM*	-6%	-14%	/	2.9µM*
CC1CC(C)CN(S(=O)(=O)c2ccc(Oc3ccc([N+](=O)[O-])cc3)cc2)C1 (stereo unspecified)	9%	-4%	8%	-4%	?
Fc1cccc(Cc2c(C3CCCCC3)nc3c4ccccc4ccn23)c1	/	-8%	/	/	/
Cc1cccc(NC(=O)c2cc(-c3cc(C)cc(C)c3O)n[nH]2)c1	?	140%	2%	3%	?
CCN1CCN(C(=O)c2cc(S(=O)(=O)N3CCCCC3)ccc2Cl)CC1	40%	-12%	-14%	5%	10µM*
CCCCNC(=O)NCCN1CCOCC1	-1%	6%	14%	3%	8%
SMILES	Pf growth 48h	AMA1-RON2 inh	Sm TGR block	NS1 function inh	Pf growth 96h
CCN1CCN(C(c2ccc(OC)cc2)c2c(O)cc(C)n(Cc3ccco3)c2=O)CC1 (stereo unspecified)	/	/	5.6µM*	/	/
COc1ccc(S(=O)(=O)CC(=O)c2cc(C)c(O)c(C)c2)cc1	-5%	11%	28µM*	3%	-15%
CC(=O)c1ccc(N(CC(=O)NC2CCCCC2)C(=O)CNC(=O)c2ccco2)cc1	37%	14%	3%	-2%	20%
CC(C)Cc1ccc(CN2CCCC(NC(=O)c3nn(C)c(=O)c4ccccc34)C2)cc1 (stereo unspecified)	-18%	0%	0%	10%	10%
O=C(O)Cn1cc(/C=C2\C(=O)NC(=O)N(c3ccc(F)cc3)C2=O)c2ccccc21	-15%	/	?	4%	?
Oc1cc(NCCc2cccnc2)cc2cccnc12	12µM*	/	-2%	/	8.3µM*
COc1cccc(OCC(O)CN2CCOCC2)c1 (stereo unspecified)	?	6%	-5%	4%	?
Cc1[nH]c2ccc(OC(F)(F)F)cc2c1CCNCc1cccc([N+](=O)[O-])c1	1.5µM*	?	-13%	4%	156%
O=S(=O)(c1ccc2c(c1)C(O)c1ccccc1CC2)C(F)(F)F (stereo unspecified)	7.4µM*	/	-8%	/	3.3µM*
Cc1ccc(OCC(=O)NC2CC(C)(C)NC(C)(C)C2)cc1C	11%	-5%	7%	2%	9%
CCOc1cc(N2CCOCC2)c(OCC)cc1NC(=O)[C@H](C)N1C(=O)C2CC=CCC2C1=O (stereo partly specified)	-6%	-25%	-7%	/	-2%
CN(C)C/C(Cl)=C(\Cl)c1ccccc1	11%	-2%	20µM*	-22%	-8%
O=C(CSc1ncn[nH]1)NCCC(c1ccccc1)c1ccccc1	?	5%	2%	-1%	10µM*
CCOc1ccccc1CNCc1ccc(F)cc1	6%	-5%	2%	1%	19%
CCOCCCNS(=O)(=O)c1ccc(NC(=O)CN2C(=O)c3ccccc3C2=O)cc1	-5%	-10%	13%	1%	?
CC(=O)c1ccccc1NC(=O)COC(=O)CCC1CCCC1	/	72%	/	/	/
Fc1ccc(Cl)cc1/C=N/n1cnnc1SCc1ccccc1	/	-11%	5%	4%	?
Cc1cc(C)c2cccc(N)c2n1	22%	?	-9%	3%	-59%
Cc1ccccc1C(=O)N=c1c(C#N)cc2c(=O)n3cccc(C)c3nc2n1Cc1ccco1	/	/	?	?	-15%
COc1ccc(C2CC(c3ccc(C)o3)=NN2C(C)=O)cc1 (stereo unspecified)	48%	-29%	1%	-2%	?
O=C(COc1ccc2ccccc2c1CN1CCOCC1)N1CCc2ccccc21	/	10%	7%[11.4 µM]	-12%	10µM*
C=CCN1C(=O)/C(=C/c2cccs2)C(=O)NC1=S	-4%	2%	10µM*	-2%	-28%
CN1CCN(C(=O)/C(=C/c2cccnc2)NC(=O)c2cccc(Br)c2)CC1	-7%	9%	?	6%	57%
Cc1ccc2cc(CN(CC3CCCO3)S(=O)(=O)c3cccc4nsnc34)c(=O)[nH]c2c1 (stereo unspecified)	9.3µM*	4%	-17%	-3%	-1%
C=CCOc1ccc(CNc2ccc(NC(=O)CCC)cc2)cc1OCC	15µM*	-12%	-16%	6%	12µM*
CC(C)C(=O)Nc1cccc(-c2cnc3ccccc3n2)c1	/	-1%	-3%	-63%	51%
CSc1nnc(CNS(=O)(=O)c2ccc(Cl)cc2)n1C	-8%	26%	/	7%	3%
